Compound activity: PubChem, NMMLSC
Only some compounds are listed: those with a hit (about 2.9% of all), similar ones and a draw of the others.
MEKK2 WT-MEK5: modulators of MEK5 binding to wildtype MEKK2, primary screen, biochemical, multiplex bead flow cytometry, Alexa488-MEK5. Mitogen-activated protein kinase kinase kinase 2 (Homo sapiens), Q9Y2U5. AID 1531, 2009. binding response (% of control), % at 10 µM. actives 1.1% (n = 290,000). Alexa488-MEK5 binding to MEKK2 WT; actives lie on both sides; in the data active = binding response below about 67% or above about 130%
MEKK2 mut-MEK5: MEK5 binding signal on mutant MEKK2 PB1, primary screen, biochemical, multiplex bead flow cytometry, Alexa488-MEK5; Alexa488-MEK5 binding to MEKK2 mutant; percent response, % at 10 µM; actives 0.35% (n = 290,000); AID 1530, 2009; in the data active = percent response above about 24%, passing the limit was not always enough
B2AR ag: beta2AR agonists driving receptor internalization, primary screen, cell-based, FAP fluorogen, flow cytometry; Beta-2 adrenergic receptor (Homo sapiens), P07550; Am2.2-beta2AR cells; response, % (no concentration beside the values); actives 0.43% (n = 340,000);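 active = response above a set limit, near 3 SD of response in nonfluorescent compounds, cut at about 42% in these data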
MEKK3 PB1 HTS: modulators of MEKK3-MEK5 PB1 binding, primary screen, biochemical, wildtype MEKK3, multiplex bead flow cytometry, Alexa488-MEK5; Mitogen-activated protein kinase kinase kinase 3 (Homo sapiens), Q99759; binding response (% of control), % at 10 µM; bead-based flow cytometry, Alexa488-MEK5 binding to MEKK3; actives lie on both sides; 0 = blocked by unlabeled MEK5, 100 = vehicle; actives 1.4% (n = 290,000);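 active = binding response more than 3 SD above or below the average of its plate-row segment, actives on both sides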;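 also: Alexa488 bead fluorescence after subtracting the streptavidin-only scavenger bead signal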
GRK2 inh: compounds blocking aptamer binding on GRK2 – biochemical, human GRK2, bead flow cytometry, HTS, primary screen; FAM-aptamer displacement from GRK2; inhibition of aptamer binding, % at 10 µM; actives 0.59% (n = 330,000); AID 488847, 2010;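 active = inhibition of aptamer binding above 40%, roughly 3 SD of noise, on plates passing a quality check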;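 also: median bead fluorescence of bound FAM aptamer so fluorescent compounds give negative values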
Target sequence (P25098 whole entry, looked up): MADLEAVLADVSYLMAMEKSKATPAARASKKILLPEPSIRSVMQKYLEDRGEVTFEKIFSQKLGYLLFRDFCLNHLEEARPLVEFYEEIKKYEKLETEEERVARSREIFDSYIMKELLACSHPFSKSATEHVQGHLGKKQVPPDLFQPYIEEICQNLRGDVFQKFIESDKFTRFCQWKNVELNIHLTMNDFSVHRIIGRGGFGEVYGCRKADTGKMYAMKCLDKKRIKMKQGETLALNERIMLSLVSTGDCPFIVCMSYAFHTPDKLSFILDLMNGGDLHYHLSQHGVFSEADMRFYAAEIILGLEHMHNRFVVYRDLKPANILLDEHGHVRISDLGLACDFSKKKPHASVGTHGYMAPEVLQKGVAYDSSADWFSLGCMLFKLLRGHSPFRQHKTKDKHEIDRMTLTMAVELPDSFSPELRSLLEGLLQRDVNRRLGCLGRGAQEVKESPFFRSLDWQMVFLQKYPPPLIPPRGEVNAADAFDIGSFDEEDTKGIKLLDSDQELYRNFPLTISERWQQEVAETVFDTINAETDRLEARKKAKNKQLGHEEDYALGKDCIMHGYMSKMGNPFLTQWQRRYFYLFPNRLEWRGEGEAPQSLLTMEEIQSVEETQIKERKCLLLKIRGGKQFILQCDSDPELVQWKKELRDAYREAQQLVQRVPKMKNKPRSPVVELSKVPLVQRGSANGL
MEKK2wt confirm: modulators of MEK5 binding to wildtype MEKK2, confirmation, biochemical, single concentration, multiplex bead flow cytometry; AID 1892, 2009; binding response (% of control), % at 10 µM; actives 2.4% (n = 5,900); Alexa488-MEK5 binding to MEKK2 WT; actives lie on both sides; shares compounds with MEKK3 PB1 HTS; in the data active = binding response below about 16% or above about 210%; inactive = in between
MEKK2mut confirm: mutant MEKK2 PB1-MEK5 binding signal retest – biochemical, single concentration, multiplex bead flow cytometry, confirmation; shares compounds with MEKK3 PB1 HTS; Alexa488-MEK5 binding to MEKK2 mutant; percent response, % at 10 µM; actives 2% (n = 5,900); in the data active = percent response mostly above about 71%, no sharp cut-off; inactive = mostly below about 38%;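 also: higher means compound restores mutant binding toward wildtype level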
MEKK3-MEK5 inh: MEKK3 wild-type PB1 binding to MEK5, inhibitors, confirmation, biochemical, bead multiplex flow cytometry, single concentration, wildtype | shares compounds with MEKK3 PB1 HTS | Alexa488-MEK5 binding to MEKK3; hits give low values | binding response (% of control), % at 10 µM | actives 1.8% (n = 5,900);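 active = binding response below 72% of control, or above a set upper limit, though filed actives all read lower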;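 also: 100% = DMSO only wells and 0% = binding blocked by excess unlabeled MEK5; lower values mean stronger disruption of MEK5 binding to MEKK3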
GRK2 inh confirm: GRK2 aptamer-displacing inhibitors, retest, confirmation, biochemical, cherry pick 1, bead flow cytometry; shares compounds with GRK2 inh; bead-bound GRK2, FAM-aptamer displacement; aptamer displacement, % at 10 µM; actives 4% (n = 2,000); AID 504451, 2011;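 active = aptamer displacement above 40%, near three times the noise of non-fluorescent compounds, on plates passing quality checks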;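 also: negative values mostly reflect intrinsic compound fluorescence rather than true enhancement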
Aptamer quench SP: counter-screen for GRK2 aptamer inhibitors: fluorescent aptamer quenchers | Carboxyfluorescein RNA aptamer on beads, flow cytometry quenching; hits give low values | shares compounds with GRK2 inh | fluorescence response (% of DMSO), % at 10 µM | 2,000 tested, under 10 active;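 active = compounds that quench the bead-bound fluorescent RNA probe, cutting fluorescence to under half of the solvent control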;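 also: counterscreen run without GRK2 so only probe quenching by compound is measured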
Beta2AR ag CP1: beta2AR agonists via receptor internalization, confirmation, cell-based, FAP fluorogen, flow cytometry, single point, cherry pick 1; Am2.2-beta2AR cells, FAP surface receptor; hits give low values; actives 25% (n = 1,100); percent response (surface receptor), % at 10 µM; AID 540358, 2011; shares compounds with B2AR ag;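 active = surface receptor percent response at or below 58%, roughly 3 SD from nonfluorescent compounds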
FAP fluor counter: counter-screen for beta-2AR agonists: fluorescence in Am2.2 cells; shares compounds with B2AR ag; FAP fluorogen flow cytometry, fluorescence counterscreen; hits give low values; calls only at 10 µM; 1,100 tested, under 10 active;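 active = percent response below a set limit in fluorescence channel 1 and below 50% in channel 8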
Numbers without * were called inactive; i = inactive; . = no result shown; ! = repeats disagree.

SMILES	MEKK2 WT-MEK5	MEKK2 mut-MEK5	B2AR ag	MEKK3 PB1 HTS	GRK2 inh	MEKK2wt confirm	MEKK2mut confirm	MEKK3-MEK5 inh	Beta2AR ag CP1	FAP fluor counter	others
Cc1ccc([C@@H]2CC=C(C(=O)O)[C@H](c3cccc(Cl)c3)N2S(=O)(=O)c2ccccc2C)cc1	.	.	1.3	.	10.0	.	.	.	.	.
CNCC[C@H](Oc1cccc2ccccc12)c1cccs1	157.0*!	6.0	49.6*	111.0	0.0	123.0	24.0	100.0	102.2	i
O=C(COc1ccc(S(=O)(=O)N2CCOCC2)cc1)Nc1ccc(Cl)c(C(F)(F)F)c1	114.0	9.0	-3.5	111.0	4.0	.	.	.	114.1	i
CN1CCN(/N=C/c2ccc(N(C)c3ccccc3)cc2)CC1	115.0	10.0	1.3	103.0	0.0	.	.	.	.	.
CCCN1CCN(S(=O)(=O)c2c(C)[nH]c(C)c2C(=O)N2CCCCC2)CC1	99.0	0.0	-4.8	95.0	0.0	.	.	.	.	.
COc1ccc(CCNCC(O)Cn2c3ccccc3c3ccccc32)cc1OC (configuration not stated)	159.0*	23.0	47.6*	106.0	0.0	165.0	36.0	111.0	53.0*	i
Fc1ccc(-c2nn(-c3ccccc3)cc2CNCc2ccccc2)cc1	160.0*	19.0	44.2*	98.0	0.0	150.0	19.0	104.0	91.0	i
N/C(=N\OC(=O)/C=C/c1ccccc1Cl)c1cccnc1	97.0	-13.0	3.3	93.0	75.0*	.	.	.	.	.	GRK2 inh confirm=-21.7;Aptamer quench SP=97.5
COc1ccc(C(CCNCc2ccc(N(C)C)cc2)c2ccccc2)cc1 (configuration not stated)	159.0*	22.0	11.8	109.0	0.0	137.0	11.0	98.0	103.9	i
CN(C)CCCN(C(=O)CCc1ccccc1)c1nc2ccc(Br)cc2s1	233.0*	43.0	43.6*	113.0	0.0	176.0	42.0	108.0	119.9	i
Cc1c(CN2CCC(CO)(Cc3cccc(C(F)(F)F)c3)CC2)c2ccccc2n1C	165.0*	44.0	45.5*	108.0	0.0	137.0	11.0	99.0	97.2	i
O=C(c1ccco1)n1nc(-c2cccnc2)nc1NCc1ccco1	99.0	-2.0	-5.3	100.0	0.0	.	.	.	.	.
CCc1ccc(NC(=O)Cn2c3[n+](c4c(F)c(F)ccc42)CCCCC3)cc1	105.0	-1.0	-0.3	103.0	0.0	.	.	.	.	.
COCc1c(C(=O)OCC(=O)NCCc2ccc(S(N)(=O)=O)cc2)oc2ccccc12	.	.	3.7	.	12.0	.	.	.	.	.
CC(C)c1nc2oc3c(NCC4CCCO4)ncnc3c2c2c1COC(C)(C)C2 (configuration not stated)	.	.	-3.6	.	.	.	.	.	.	.
CC(C)Oc1ccc(C(CCNCc2ccc(O)cc2)c2ccccc2)cc1 (configuration not stated)	150.0*	24.0*	33.7	107.0	0.0	132.0	13.0	99.0	102.9	i
CCCCCCCCCCOC(=O)Cn1c(COc2ccccc2OC)[n+](C)c2ccccc21	238.0*	61.0*	16.2	111.0	0.0	251.0*	141.0*	112.0	107.2	i
CNCCCC12CCC(c3ccccc31)c1ccccc12	137.0*!	7.0	29.2	111.0	0.0	106.0	1.0	94.0	94.5	i
COc1cc2nc(N3CCN(C(=O)c4ccco4)CC3)nc(N)c2cc1OC	104.0	6.0	5.3	112.0	1.0	.	.	.	.	.
C=CCc1ccc(OCCOc2ccc(/C=N/n3cnnc3)cc2OCC)c(OC)c1	116.0	27.0*	57.0*	111.0	0.0	101.0	-7.0	104.0	33.5*	i
Nc1c(S(=O)(=O)c2cccs2)c2nc3ccccc3nc2n1Cc1ccccc1	89.0	-6.0	-0.7	97.0	0.0	.	.	.	.	.
COc1ccc(C(C)NCCC(c2ccc(OC(C)C)cc2)c2ccccc2OC)cc1 (configuration not stated)	194.0*	45.0*	22.9	110.0	0.0	180.0	44.0	109.0	95.6	i
CCn1nc(NS(=O)(=O)c2ccc(F)cc2)c2cc3cccc(C)c3nc21	101.0	5.0	7.4	100.0	2.0	.	.	.	114.2	i
Cc1ccc(-n2ncc(C(=O)Nc3cc(Cl)cc(Cl)c3)c2C2CCNCC2)cc1C	216.0*	58.0*	56.4*	106.0	.	143.0	-7.0	94.0	76.1	i
CCCN(Cc1nc2cc(Cl)ccc2c(=O)[nH]1)C(=O)c1ccc(S(=O)(=O)N2CCCC2)cc1	.	.	3.3	.	0.0	.	.	.	.	.
COc1cc2nc(N3CCN(C(=O)C4COc5ccccc5O4)CC3)nc(N)c2cc1OC (configuration not stated)	150.0*!	15.0	7.0	116.0	0.0	146.0	27.0	111.0	99.8	i
CCn1nc(NS(=O)(=O)c2ccccc2)c2cc3cccc(C)c3nc21	103.0	1.0	5.0	101.0	0.0	.	.	.	.	i
